Laboratory results taken from PubChem BioAssay (NCI).
This is part of a sample that, as a whole, favours compounds with a hit. Of some 79,000 tested, about 15% had one in any assay. Activity calls are given as the source filed them. No stated cut-off is given here; in the data, active means growth inhibition above about 70%; inactive means the rest.

assay: NCI Yeast Anticancer Drug Screen. Data for the cln2 rad14 strain (AID 165);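 further: 0% = growth equal to vehicle treated cultures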; details: S. cerevisiae cln2 rad14 strain, at 50.0 µM (retest, dose inferred, filed as 5.0), active compounds read high
In short: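 Growth inhibition, relative to vehicle-treated controls, is the read-out. The test organism is a yeast strain with defined genetic alterations, cln2 rad14.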

Row | SMILES | growth inhibition
1 | CCOC(=O)C[P+](c1ccc(C)cc1)(c1ccc(C)cc1)c1ccc(C)cc1 | 82% (active)
2 | O=C(NCCl)Nc1ccccc1 | 65% (inactive)
3 | O=c1[nH]c2ccccc2c2cccc(F)c12 | 68% (inactive)
4 | O=C(c1c(F)c(F)c(F)c(F)c1F)N1CCN(C(=O)c2c(F)c(F)c(F)c(F)c2F)C1=S | 88% (active)
5 | O=C(CNS(=O)(=O)Cc1ccccc1)NCC(=O)NNc1ccccc1 | 40% (inactive)
6 | CC1(C)C(=O)N(CCCCCCN2C(=O)C(C)(C)c3ccccc32)c2ccccc21 | -11% (inactive)
7 | CC(=O)Nc1cccc2c1ccc1ccc3ccccc3c12 | -11% (inactive)
8 | COc1ccc(-c2noc(=O)c3ccccc23)cc1 | 3% (inactive)
9 | c1ccc([B-](c2ccccc2)(c2ccccc2)c2ccccc2)cc1 | -16% (inactive)
10 | CCc1cccc(C)c1N1C(=O)C(=O)C(c2nc3ccccc3o2)/C(=N\NS(=O)(=O)c2ccc(C)cc2)C1=O (stereo not drawn) | -2% (inactive)
11 | Cc1ccc(-[n+]2cc([O-])on2)cc1 | -3% (inactive)
12 | CCOC(=O)C(Cc1cn(S(=O)(=O)c2ccccc2)c2ccccc12)(NC(C)=O)C(=O)OCC | 33% (inactive)
13 | CC(=O)N1C=C2CCC3c4ccccc4NC3C2CC1 (stereo not drawn) | 0% (inactive)
14 | O=c1cccccc1[O-].O=c1cccccc1[O-].O=c1cccccc1[O-].[Ce+3] | 16% (inactive)
15 | CC(=O)OC(C#N)CC(C)(C)/[N+]([O-])=[N+](\[O-])C(C)(C)CC(C#N)OC(C)=O (stereo not drawn) | 61% (inactive)
16 | O=C(O)C1(Cc2ccc3c(c2)CCC3)Cc2cc3c(cc2C1)CCC3 | -1% (inactive)
17 | COC(=O)C12OCC34C(CC5C(C)C6=CC(=O)OC6=CC5(C)C3C(O)C1O)OC(=O)C(OC(C)=O)C24 (stereo not drawn) | 99% (active)
18 | O=S(=O)(c1cc(Cl)ccc1Cl)N1CCc2ccccc2C1 | 15% (inactive)
19 | CSC(=S)n1nc(-c2cccs2)c(N=Nc2ccc(Cl)cc2)c1C(F)(F)F | 49% (inactive)
20 | O=[N+]([O-])C1=Cc2ccccc2S(=O)(=O)CC1 | 83% (active)

Row | SMILES | growth inhibition
21 | COc1ccc(/C=N/n2c(C)nc3c(sc(=S)n3-c3ccccc3)c2=O)cc1 | 4% (inactive)
22 | Fc1ccc(NC(=S)SCc2ccccc2)cc1F | 81% (active)
23 | O=[N+]([O-])c1cccc2c1[nH]c1c(-c3ccccc3)nccc12 | 67% (inactive)
24 | CCOC(=O)CC(=O)/C=C/c1ccncc1 | 1% (inactive)
25 | c1ccc([P+](c2ccccc2)(c2ccccc2)C2CCCC2)cc1 | -1% (inactive)
26 | COc1cc(Cc2n[nH]c(=S)n2-c2ccccc2)c(S(N)(=O)=O)cc1OC | 4% (inactive)
27 | CCCCCN(CCCCC)CCNc1ccc(C)c2sc3ccccc3c(=O)c12 | 93% (active)
28 | COC(=O)[C@@]12OC[C@]34[C@H]([C@@H](O)[C@@H]1O)[C@@]1(C)CC(=O)C(O)=C(C)[C@@H]1C[C@H]3OC(=O)[C@H](OC(=O)C(Cc1ccccc1)NC(=O)OC(C)(C)C)[C@@H]24 (stereo partly drawn) | 78% (active)
29 | CC(=O)Nc1ccc(C(=O)C(C)Br)cc1 (stereo not drawn) | 98% (active)
30 | COc1ccc2c(c1)[n+]([O-])c(C(N)=O)c(N)[n+]2[O-] | 98% (active)
31 | Cc1c2c(c(C)c3c4c(oc13)CCCC4)C=NCC2 | 26% (inactive)
32 | CC1C(C(=O)O)CC([N+](=O)[O-])C(Cl)C1[N+](=O)[O-] (stereo not drawn) | 44% (inactive)
33 | CCN(CC)c1ccc(N=C2C=C(C(=O)Nc3cccc(Cl)c3)C(=O)c3ccccc32)c(C)c1 | -7% (inactive)
34 | C[N+](C)(C)CCN(Cc1cccs1)c1ccccn1 | -111% (inactive)
35 | O=C(c1ccccc1)c1c(CO[N+](=O)[O-])n([O-])c2ccccc2[n+]1=O | 96% (active)
36 | CCC[C@H]1[C@H](CCC)[C@@]2(OC(=O)C3=C2CCC=C3)[C@]12OC(=O)C1=C2CCC=C1 | 99% (active)
37 | O=C(CC(=O)c1ccccc1NC1=Cc2ccccc2C(=O)C1=O)C(=O)NC1=C(Cl)C(=O)c2ccccc2C1=O | 66% (inactive)
38 | C=CC[P+](CC[P+](CC=C)(c1ccccc1)c1ccccc1)(c1ccccc1)c1ccccc1 | -10% (inactive)
39 | NCC1CCNCC1 | -6% (inactive)

same assay, conditions: S. cerevisiae cln2 rad14 strain, at 50.0 µM, active compounds read high

Row | SMILES | growth inhibition
40 | CCOC(=O)C[P+](c1ccc(C)cc1)(c1ccc(C)cc1)c1ccc(C)cc1 | 89.2% (active)
41 | O=C(NCCl)Nc1ccccc1 | 17.9% (inactive)
42 | O=c1[nH]c2ccccc2c2cccc(F)c12 | 69.5% (inactive)
43 | O=C(c1c(F)c(F)c(F)c(F)c1F)N1CCN(C(=O)c2c(F)c(F)c(F)c(F)c2F)C1=S | 85.3% (active)
44 | O=C(CNS(=O)(=O)Cc1ccccc1)NCC(=O)NNc1ccccc1 | 44.4% (inactive)
45 | CC1(C)C(=O)N(CCCCCCN2C(=O)C(C)(C)c3ccccc32)c2ccccc21 | 83.5% (active)
46 | CC(=O)Nc1cccc2c1ccc1ccc3ccccc3c12 | -3.25% (inactive)
47 | COc1ccc(-c2noc(=O)c3ccccc23)cc1 | 64.2% (inactive)
48 | c1ccc([B-](c2ccccc2)(c2ccccc2)c2ccccc2)cc1 | 98.4% (active)
49 | CCc1cccc(C)c1N1C(=O)C(=O)C(c2nc3ccccc3o2)/C(=N\NS(=O)(=O)c2ccc(C)cc2)C1=O (stereo not drawn) | 36% (inactive)
50 | Cc1ccc(-[n+]2cc([O-])on2)cc1 | 64.2% (inactive)
51 | CCOC(=O)C(Cc1cn(S(=O)(=O)c2ccccc2)c2ccccc12)(NC(C)=O)C(=O)OCC | -3.35% (inactive)
52 | CC(=O)N1C=C2CCC3c4ccccc4NC3C2CC1 (stereo not drawn) | -29.1% (inactive)
53 | O=c1cccccc1[O-].O=c1cccccc1[O-].O=c1cccccc1[O-].[Ce+3] | 90.4% (active)
54 | CC(=O)OC(C#N)CC(C)(C)/[N+]([O-])=[N+](\[O-])C(C)(C)CC(C#N)OC(C)=O (stereo not drawn) | 3.2% (inactive)
55 | O=C(O)C1(Cc2ccc3c(c2)CCC3)Cc2cc3c(cc2C1)CCC3 | 82% (active)
56 | COC(=O)C12OCC34C(CC5C(C)C6=CC(=O)OC6=CC5(C)C3C(O)C1O)OC(=O)C(OC(C)=O)C24 (stereo not drawn) | 91.7% (active)
57 | O=S(=O)(c1cc(Cl)ccc1Cl)N1CCc2ccccc2C1 | -11.4% (inactive)
58 | CSC(=S)n1nc(-c2cccs2)c(N=Nc2ccc(Cl)cc2)c1C(F)(F)F | 65.4% (inactive)
59 | O=[N+]([O-])C1=Cc2ccccc2S(=O)(=O)CC1 | 63.5% (inactive)

Row | SMILES | growth inhibition
60 | COc1ccc(/C=N/n2c(C)nc3c(sc(=S)n3-c3ccccc3)c2=O)cc1 | 8.15% (inactive)
61 | Fc1ccc(NC(=S)SCc2ccccc2)cc1F | 92.5% (active)
62 | O=[N+]([O-])c1cccc2c1[nH]c1c(-c3ccccc3)nccc12 | 80.3% (active)
63 | CCOC(=O)CC(=O)/C=C/c1ccncc1 | 68.7% (inactive)
64 | c1ccc([P+](c2ccccc2)(c2ccccc2)C2CCCC2)cc1 | 98.3% (active)
65 | COc1cc(Cc2n[nH]c(=S)n2-c2ccccc2)c(S(N)(=O)=O)cc1OC | 8.55% (inactive)
66 | CCCCCN(CCCCC)CCNc1ccc(C)c2sc3ccccc3c(=O)c12 | 95.7% (active)
67 | COC(=O)[C@@]12OC[C@]34[C@H]([C@@H](O)[C@@H]1O)[C@@]1(C)CC(=O)C(O)=C(C)[C@@H]1C[C@H]3OC(=O)[C@H](OC(=O)C(Cc1ccccc1)NC(=O)OC(C)(C)C)[C@@H]24 (stereo partly drawn) | 85.9% (active)
68 | CC(=O)Nc1ccc(C(=O)C(C)Br)cc1 (stereo not drawn) | 23.6% (inactive)
69 | COc1ccc2c(c1)[n+]([O-])c(C(N)=O)c(N)[n+]2[O-] | 99.1% (active)
70 | Cc1c2c(c(C)c3c4c(oc13)CCCC4)C=NCC2 | 29.2% (inactive)
71 | CC1C(C(=O)O)CC([N+](=O)[O-])C(Cl)C1[N+](=O)[O-] (stereo not drawn) | 35.4% (inactive)
72 | CCN(CC)c1ccc(N=C2C=C(C(=O)Nc3cccc(Cl)c3)C(=O)c3ccccc32)c(C)c1 | 38.4% (inactive)
73 | C[N+](C)(C)CCN(Cc1cccs1)c1ccccn1 | 72.2% (active)
74 | O=C(c1ccccc1)c1c(CO[N+](=O)[O-])n([O-])c2ccccc2[n+]1=O | 99.2% (active)
75 | CCC[C@H]1[C@H](CCC)[C@@]2(OC(=O)C3=C2CCC=C3)[C@]12OC(=O)C1=C2CCC=C1 | 91.7% (active)
76 | O=C(CC(=O)c1ccccc1NC1=Cc2ccccc2C(=O)C1=O)C(=O)NC1=C(Cl)C(=O)c2ccccc2C1=O | 82.7% (active)
77 | C=CC[P+](CC[P+](CC=C)(c1ccccc1)c1ccccc1)(c1ccccc1)c1ccccc1 | -31.6% (inactive)
78 | NCC1CCNCC1 | 16% (inactive)
